Compounds without any hit were thinned out: in the full panel of roughly 83,000, 20% have a hit.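 Interpretation: 100, growth as untreated; towards 0, rising growth inhibition; 0, no net growth; 0 to -100, cell death. Compounds scoring below 10 were considered active.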 Calls of active or inactive are those of the source.
Tests used:
Test in all cases: NCI-60 one-dose screen, 48 h (100 = growth as untreated, 0 = no growth, -100 = all killed)
Conditions in all cases: 10 µM unless noted
NCI-H23 lung = tested on: NCI-H23 lung
NCI-H226 lung = tested on: NCI-H226 lung
NCI-H322M lung = tested on: NCI-H322M lung
HOP-62 NSCLC = tested on: HOP-62 NSCLC
NCI-H460 lung = tested on: NCI-H460 lung
HOP-92 NSCLC = tested on: HOP-92 NSCLC
NCI-H522 lung = tested on: NCI-H522 lung
A549/ATCC NSCLC = tested on: A549/ATCC NSCLC
786-0 renal = tested on: 786-0 renal
COLO 205 colon = tested on: COLO 205 colon

Measured: growth

Cn1cc(-c2cc3ncnc(Nc4ccc(CC(=O)Nc5cc(C(C)(C)C)on5)cc4)c3s2)cn1
inactive: NCI-H23 lung 50.2% | NCI-H226 lung 26% | NCI-H322M lung 32.9% | HOP-62 NSCLC 58.1% | NCI-H460 lung 28.4% | HOP-92 NSCLC 35.8% | NCI-H522 lung 36.3% | A549/ATCC NSCLC 21.6% | 786-0 renal 36% | COLO 205 colon 24.7%

Cc1cccc2c1S/C(=C/c1ccc([N+](=O)[O-])cc1)C2=O
inactive: NCI-H23 lung 91.3% | NCI-H226 lung 86.6% | NCI-H322M lung 96.3% | HOP-62 NSCLC 92.5% | NCI-H460 lung 106% | HOP-92 NSCLC 105% | NCI-H522 lung 93.1% | A549/ATCC NSCLC 106% | 786-0 renal 106% | COLO 205 colon 114%

COC(=O)c1ccc2[nH]c(O)c(C(=Nc3ccc(N(C)C(=O)CN4CCN(C)CC4)cc3)c3ccccc3)c2c1
inactive: NCI-H23 lung 31.1% | NCI-H226 lung 19% | NCI-H322M lung 76.8% | HOP-62 NSCLC 26.1% | NCI-H460 lung 24.9% | HOP-92 NSCLC 59.7% | NCI-H522 lung 50.3% | A549/ATCC NSCLC 39.4% | COLO 205 colon 11.4%
active: 786-0 renal 1.61%

CCN(CC)CCCNc1nc2ccccc2c2c(=O)c3cc(Cl)ccc3sc12
inactive: NCI-H23 lung 86.5% | NCI-H226 lung 82.1% | NCI-H322M lung 84.5% | HOP-62 NSCLC 74.4% | HOP-92 NSCLC 36.9% | NCI-H522 lung 73.8% | A549/ATCC NSCLC 64.7% | 786-0 renal 75.7% | COLO 205 colon 56.3%
active: NCI-H460 lung 8.8%

Cc1ccc(C(=O)N/N=C/c2cccc([N+](=O)[O-])c2)cn1
inactive: NCI-H23 lung 101% | NCI-H226 lung 90% | NCI-H322M lung 97.1% | HOP-62 NSCLC 98.7% | NCI-H460 lung 106% | HOP-92 NSCLC 91.4% | NCI-H522 lung 84.8% | A549/ATCC NSCLC 92.1% | 786-0 renal 31.4% | COLO 205 colon 112%

c1cc(-c2nnc(SSc3ncnc4nc[nH]c34)o2)ccn1
inactive: NCI-H23 lung 43% | NCI-H226 lung 53.5% | NCI-H322M lung 55.9% | HOP-62 NSCLC 52.4% | NCI-H460 lung 48.4% | HOP-92 NSCLC 52.9% | A549/ATCC NSCLC 92.5% | 786-0 renal 13.8% | COLO 205 colon 67.7%
active: NCI-H522 lung 6.68%

CCN(CC)S(=O)(=O)c1ccc(NC(=O)CSc2nnc(C)n2-c2ccccc2)cc1
inactive: NCI-H23 lung 97.6% | NCI-H226 lung 95.3% | NCI-H322M lung 113% | HOP-62 NSCLC 104% | NCI-H460 lung 115% | HOP-92 NSCLC 76.9% | NCI-H522 lung 85.3% | A549/ATCC NSCLC 109% | 786-0 renal 109% | COLO 205 colon 112%

S=c1nc(-c2ccccc2)oc(=NC2CCCCC2)n1C1CCCCC1
active: HOP-92 NSCLC -24.9% | NCI-H522 lung -25.6%
inactive: NCI-H23 lung 61.1% | NCI-H226 lung 105% | NCI-H322M lung 28.3% | HOP-62 NSCLC 62.8% | NCI-H460 lung 10.7% | A549/ATCC NSCLC 31.5% | 786-0 renal 43% | COLO 205 colon 58.8%

COc1cccc(-c2nc(-c3ccc(NC(=O)C(C)C)cc3)[nH]c2-c2ccnc(Br)c2)c1
inactive: NCI-H23 lung 51.3% | NCI-H226 lung 43.5% | NCI-H322M lung 43.7% | HOP-62 NSCLC 24.1% | NCI-H460 lung 31.8% | HOP-92 NSCLC 43.4% | NCI-H522 lung 19.5% | A549/ATCC NSCLC 38.8% | COLO 205 colon 30.1%
active: 786-0 renal -14.1%

COc1ccc(/C=N/Nc2cc(=O)[nH]c3ccc(Cl)cc23)cc1
active: NCI-H522 lung -42.7%
inactive: NCI-H23 lung 20.2% | NCI-H226 lung 80.4% | NCI-H322M lung 66.3% | HOP-62 NSCLC 71.9% | NCI-H460 lung 23.9% | HOP-92 NSCLC 70.8% | A549/ATCC NSCLC 40.2% | 786-0 renal 62.1% | COLO 205 colon 83.3%

COc1ccc(-c2c(C(=O)NS(C)(=O)=O)n(Cc3cccc(C(F)(F)F)c3)c3ccccc23)cc1
inactive: NCI-H23 lung 97.4% | NCI-H226 lung 82.1% | NCI-H322M lung 94.5% | HOP-62 NSCLC 89.4% | NCI-H460 lung 89.7% | HOP-92 NSCLC 62.2% | NCI-H522 lung 80.8% | A549/ATCC NSCLC 88.8% | 786-0 renal 95.3% | COLO 205 colon 105%

COc1ccc(CNC(=O)C(=O)[C@H](Cc2ccccc2)NC(=O)c2[nH]c3ccccc3c(=O)c2C)cc1
inactive: NCI-H23 lung 101% | NCI-H226 lung 103% | NCI-H322M lung 96.8% | HOP-62 NSCLC 102% | NCI-H460 lung 108% | HOP-92 NSCLC 117% | NCI-H522 lung 96.4% | A549/ATCC NSCLC 95.6% | 786-0 renal 102% | COLO 205 colon 113%

COc1cc(C2CC(c3ccc(SC)cc3)=NN2C(C)=O)cc(OC)c1OC (stereo not given)
inactive: NCI-H23 lung 70.5% | NCI-H226 lung 85.3% | NCI-H322M lung 91% | HOP-62 NSCLC 80.1% | NCI-H460 lung 48.6% | HOP-92 NSCLC 83.7% | NCI-H522 lung 35.2% | A549/ATCC NSCLC 58% | 786-0 renal 84.6% | COLO 205 colon 64.6%

COc1ccc(CN2c3ccccc3CCc3ccccc32)cc1F
inactive: NCI-H23 lung 38.7% | NCI-H226 lung 52.9% | NCI-H322M lung 57.6% | HOP-62 NSCLC 36.8% | HOP-92 NSCLC 36.4% | A549/ATCC NSCLC 21.2% | 786-0 renal 33.9%
active: NCI-H460 lung 6.64% | NCI-H522 lung -36% | COLO 205 colon -13.9%

COc1ccc2cc(C(C)C(=O)Nc3ccc(-c4n[nH]c(=S)n4C4CCCCC4)cc3)ccc2c1 (stereo not given)
inactive: NCI-H23 lung 90.2% | NCI-H226 lung 95.3% | NCI-H322M lung 114% | HOP-62 NSCLC 84.3% | NCI-H460 lung 43.2% | HOP-92 NSCLC 43.4% | NCI-H522 lung 64.8% | A549/ATCC NSCLC 41.2% | 786-0 renal 78.4% | COLO 205 colon 75.5%

Cc1cc(=O)oc2cc(OC(=O)CN3CCN(C)CC3)ccc12
inactive: NCI-H23 lung 97.4% | NCI-H226 lung 100% | NCI-H322M lung 105% | HOP-62 NSCLC 99.3% | NCI-H460 lung 102% | HOP-92 NSCLC 88.5% | NCI-H522 lung 92.4% | A549/ATCC NSCLC 102% | 786-0 renal 105% | COLO 205 colon 110%

From PubChem BioAssay (NCI)
